Results on 44 compounds are retold here after the antibiotic and cytotoxicity screens of Wong et al. (2023).

In all, about 39,000 compounds went through this assay and about 500 (1.3%) were called active. This excerpt belongs to a sample that is enriched for actives.

The subject of this assay is S. aureus RN4220. In words: growth inhibition call (relative growth <= 0.2). The following applies: 50 µM.
Consider `COc1cc(C2c3cc4c(cc3C(OC3OC5COC(C)OC5C(O)C3O)C3COC(=O)C23)OCO4)cc(OC)c1O` (centres undefined), for which the growth inhibition call was “inactive”.

Take `c1ccc(CCNc2ccnc3cc4ccccc4cc23)cc1`: the growth inhibition call was “active”.

For `NCCCC[C@@H](N)C(=O)N[C@@H](Cc1c[nH]c2ccccc12)C(=O)N[C@@H](CCCCN)C(=O)O`, the growth inhibition call was “inactive”.

Take `O=C(C[C@H]1CC[C@@H]2[C@H](COC[C@@H](O)CN2C(=O)Nc2cccc(Cl)c2)O1)NCCCN1CCOCC1`: the growth inhibition call was “active”.

As for `C[C@H](CO)N1C[C@H](C)[C@H](CN(C)C(=O)Nc2ccc(C(F)(F)F)cc2)Oc2c(NS(C)(=O)=O)cccc2C1=O`, the growth inhibition call was “inactive”.

Consider `CC(C)c1cc2c(cc1S(=O)(=O)O)[C@@]1(C)CCC[C@@](C)(C(=O)O)[C@@H]1CC2`, for which the growth inhibition call was “inactive”.

In the case of `CCCC#Cc1ccc2c(c1)O[C@H](CN(C)Cc1ccc3c(c1)OCO3)[C@H](C)CN([C@@H](C)CO)S2(=O)=O`, the growth inhibition call was “inactive”.

As to `O=C(C[C@H]1CC[C@@H]2[C@H](COC[C@H](O)CN2C(=O)Nc2ccc(Cl)c(Cl)c2)O1)NCc1ccncc1`, the growth inhibition call is “inactive”.

As to `CC(C)(C)NCCCCOc1ccc(Cl)cc1C(C)(C)C`, the growth inhibition call was “inactive”.

As for `CC(C)(Sc1ccc(CCN(CCCCC2CCCCC2)C(=O)NC2CCCCC2)cc1)C(=O)O`, the growth inhibition call is “active”.

As for `COc1ccc(CN(C)C[C@H]2OCCCC[C@H](C)Oc3ccc(NS(=O)(=O)c4c(C)noc4C)cc3C(=O)N([C@@H](C)CO)C[C@@H]2C)cc1`, the growth inhibition call was “inactive”.

As for `C[C@@H]1CN([C@@H](C)CO)C(=O)c2cc(NC(=O)C3CCCCC3)ccc2O[C@@H](C)CCCCO[C@H]1CN(C)Cc1ccc(C(F)(F)F)cc1`, the growth inhibition call was “inactive”.

As for `CC1CN(c2c(F)c(F)c3c(=O)c(C(=O)O)cn(C4CC4)c3c2F)CC(C)N1` (centres undefined), the growth inhibition call was “active”.

As for `COC(=O)CC1C(C)(C)C(OC(C)=O)C2CC3=C4CC(=O)OC(c5ccoc5)C4(C)CCC3C1(C)C2=O` (centres undefined), the growth inhibition call is “inactive”.

Consider `COc1ccc(NC(=O)Nc2ccc3c(c2)C(=O)N([C@H](C)CO)C[C@H](C)[C@@H](CN(C)S(=O)(=O)c2ccccc2)OCCCC[C@H](C)O3)cc1`, for which the growth inhibition call is “inactive”.

For `C[C@@H]1CN([C@@H](C)CO)C(=O)c2cc(NC(=O)C3CCCCC3)ccc2O[C@@H](C)CCCCO[C@H]1CN(C)S(=O)(=O)c1ccc(Cl)cc1`, the growth inhibition call was “inactive”.

Regarding `NCCNC(=O)c1nc(-c2ccc(Br)o2)no1`, the growth inhibition call is “inactive”.

`NNCCc1ccccc1`: the growth inhibition call was “active”.

`C[C@H](CO)N1C[C@H](C)[C@@H](CN(C)C(=O)Nc2ccccc2)OCCCC[C@H](C)Oc2ccc(NC(=O)Nc3cccc4ccccc34)cc2C1=O`: the growth inhibition call is “inactive”.

For `Cc1ccc2sc(N(CCCN(C)C)C(=O)c3ccc(S(=O)(=O)N(C)Cc4ccccc4)cc3)nc2c1C`, the growth inhibition call is “inactive”.

As for `C[C@H](CO)N1C[C@H](C)[C@H](CN(C)Cc2ccncc2)OCCCC[C@H](C)Oc2ccc(NC(=O)C3CCCCC3)cc2C1=O`, the growth inhibition call is “inactive”.

As for `Cc1noc(C)c1NC(=O)Nc1ccc2c(c1)C(=O)N([C@H](C)CO)C[C@H](C)[C@@H](CN(C)C(=O)C1CCCCC1)OCCCC[C@@H](C)O2`, the growth inhibition call was “inactive”.

For the compound `Cc1csc2c(Cl)ncnc12`, the growth inhibition call was “inactive”.

For `C[C@@H]1CN([C@H](C)CO)C(=O)Cc2cc(NC(=O)Nc3ccc(C(F)(F)F)cc3)ccc2O[C@@H]1CN(C)C(=O)Nc1cccc2ccccc12`, the growth inhibition call was “inactive”.

Consider `CO[C@@H]1CN(C)C(=O)c2ccc(NC(=O)C3CCOCC3)cc2OC[C@@H](C)N(C(=O)Nc2ccc(C(F)(F)F)cc2)C[C@H]1C`, for which the growth inhibition call is “active”.

Regarding `C[C@H](CO)N1C[C@H](C)[C@@H](CN(C)Cc2ccc(C(=O)Nc3ccccc3N)cc2)Oc2c(NS(=O)(=O)c3cn(C)cn3)cccc2C1=O`, the growth inhibition call was “inactive”.

Take `Cc1noc(C)c1NC(=O)Nc1ccc2c(c1)CC(=O)N([C@H](C)CO)C[C@H](C)[C@H](CN(C)S(=O)(=O)c1cccs1)O2`: the growth inhibition call is “inactive”.

In the case of `Cc1noc(C)c1NC(=O)N[C@@H]1CC[C@H](CC(=O)N2CCN(C)CC2)O[C@H]1CO`, the growth inhibition call is “inactive”.

As to `O=C(Nc1ccc(Cl)cc1)Nc1ccc(Cl)c(Cl)c1`, the growth inhibition call is “active”.

For the compound `C[C@@H]1CCCCO[C@@H](CN(C)C(=O)C2CCCCC2)[C@H](C)CN([C@@H](C)CO)C(=O)c2cc(NC(=O)Nc3ccc(C(F)(F)F)cc3)ccc2O1`, the growth inhibition call is “inactive”.

Regarding `COc1ccc(CN(C)C[C@@H]2OCCCC[C@H](C)Oc3ccc(NS(=O)(=O)c4cccs4)cc3C(=O)N([C@@H](C)CO)C[C@H]2C)cc1`, the growth inhibition call is “inactive”.

Consider `O=C(CCCN1CCC(O)(c2ccc(Cl)cc2)CC1)c1ccc(F)cc1`, for which the growth inhibition call is “inactive”.

On to `C[C@@H]1CCCCO[C@H](CN(C)C(=O)Nc2ccc(C(F)(F)F)cc2)[C@H](C)CN([C@@H](C)CO)C(=O)c2cc(NC(=O)Nc3ccc(C(F)(F)F)cc3)ccc2O1`, for which the growth inhibition call was “inactive”.

As to `Cc1cc2nc(C(=O)N[C@H]3CCN(C)C3)cc(-c3ccccc3Cl)c2c(C)c1-c1ccc(CO)cc1`, the growth inhibition call was “active”.

As for `C[C@@H]1CN([C@@H](C)CO)C(=O)c2cc(C#CC3(O)CCCC3)cnc2O[C@@H]1CN(C)S(=O)(=O)c1ccc(F)cc1`, the growth inhibition call is “inactive”.

Turning to `COc1cccc(S(=O)(=O)N[C@@H]2CC[C@H](CC(=O)NC3CCC3)O[C@@H]2CO)c1`, the growth inhibition call was “inactive”.

With `C[C@H](CO)N1C[C@H](C)[C@H](CN(C)S(C)(=O)=O)Oc2ccc(NC(=O)Cn3cnnn3)cc2C1=O`, the growth inhibition call is “inactive”.

Regarding `C[C@@H]1CCCCO[C@@H](CN(C)C(=O)C2CCCCC2)[C@@H](C)CN([C@H](C)CO)C(=O)c2cc(NC(=O)Nc3ccc(C(F)(F)F)cc3)ccc2O1`, the growth inhibition call was “inactive”.

`C[C@H]1O[C@@H](OC[C@H]2O[C@@H](OC[C@]3(C)[C@H]4CC[C@@]5(C)[C@H](CC[C@H]6C7=CC(C)(C)CC[C@]7(C(=O)O)CC[C@@]65C)[C@@]4(C)CC[C@@H]3O)[C@@H](O)[C@@H](O)[C@@H]2O)[C@@H](O)[C@@H](O)[C@@H]1O`: the growth inhibition call is “inactive”.

On to `C[C@H]1CN([C@@H](C)CO)C(=O)c2cc(NC(=O)Cn3cnnn3)ccc2O[C@H]1CN(C)Cc1ccc(C(=O)Nc2ccccc2N)cc1`, for which the growth inhibition call is “inactive”.

On to `COCC#Cc1cnc2c(c1)C(=O)N([C@H](C)CO)C[C@@H](C)[C@H](CN(C)C(=O)Nc1ccc(OC)cc1)O2`, for which the growth inhibition call was “inactive”.

Consider `Cc1noc(C)c1S(=O)(=O)N(C)C[C@@H]1Oc2ccc(NC(=O)C3CC3)cc2CC(=O)N([C@@H](C)CO)C[C@@H]1C`, for which the growth inhibition call is “inactive”.

Consider `Cc1ccc(C)c(OCCCC(C)(C)C(=O)O)c1`, for which the growth inhibition call is “inactive”.

With `O=C(C[C@H]1CC[C@H]2[C@@H](COC[C@@H](O)CN2C(=O)c2ccncc2)O1)NC1CCC1`, the growth inhibition call is “inactive”.
